{"source": "PubChem BioAssay (NCI)", "note": "This is part of a sample that, as a whole, favours compounds with a hit. Of some 83,000 tested, about 20% had one in any assay.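 A percent growth of 40 corresponds to 60% growth inhibition; 0 means no net growth; -100 means all cells died. Active threshold: below 10.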 The source made the active and inactive calls."}
{"system": "NCI-H460 lung", "assay": "NCI-60 one-dose screen, 48 h (100 = growth as untreated, 0 = no growth, -100 = all killed)", "conditions": "10 µM"}
{"smiles": "CCCCCCCCCCC1CO1", "note": "(stereo not given)", "growth": "105% (inactive)"}
{"smiles": "CC(=Nc1ccccc1)C1=C(O)C(Cc2cccc(F)c2)NC1=O", "note": "(stereo not given)", "growth": "6.19% (active)"}
{"smiles": "O=[N+]([O-])c1ccc(S(=O)(=O)NN=C2CCCCC2)cc1", "growth": "121% (inactive)"}
{"smiles": "CC(=O)OCC(=O)[C@@]1(O)CC[C@H]2[C@@H]3CC[C@@H]4C[C@H](O)CC[C@]4(C)[C@H]3C(=O)C[C@@]21C", "growth": "108% (inactive)"}
{"smiles": "O=c1[nH]nc(SC2CCCCC2)c(=O)[nH]1", "growth": "104% (inactive)"}
{"smiles": "CC1CCC(C(=O)O)N1", "note": "(stereo not given)", "growth": "115% (inactive)"}
{"smiles": "O=P(O)(O)OCC(O)CO", "note": "(stereo not given)", "growth": "109% (inactive)"}
{"smiles": "COc1cccc(/C=N/NC(=S)NC2CC3CCC2C3)c1O", "note": "(stereo not given)", "growth": "3.68% (active)"}
{"smiles": "CCn1c(=O)n(C)c2c(=O)n(C)c(=O)n(C)c21", "growth": "112% (inactive)"}
{"smiles": "CC(=O)c1ccc(N=C(C#N)C2=C(O)c3ccccc3C2=O)cc1", "growth": "101% (inactive)"}
{"smiles": "O=[N+]([O-])c1cccc(N=Nc2ccc(O)cc2O)c1", "growth": "91.6% (inactive)"}
{"smiles": "COc1ccc(-c2cc3c(nn2)-c2ccccc2C3=O)cc1", "growth": "15.1% (inactive)"}
{"smiles": "COc1cc2nn(-c3ccccc3N)nc2cc1OC", "growth": "102% (inactive)"}
{"smiles": "CC1CC(O)C2C3(C)CCCC2(COC3=O)C12CCC1(CCOC1=O)O2", "note": "(stereo not given)", "growth": "95.4% (inactive)"}
{"smiles": "NC(=S)N/N=C/c1ccc(N)cc1", "growth": "106% (inactive)"}
{"smiles": "O=C(O)COCC(=O)O", "growth": "107% (inactive)"}
{"smiles": "Cc1cc(N)c(S(=O)(=O)O)c(N)c1", "growth": "104% (inactive)"}
{"smiles": "S=C1CCCCCN1", "growth": "106% (inactive)"}
{"smiles": "O=c1[nH][nH]c(=O)c2cc([N+](=O)[O-])ccc12", "growth": "111% (inactive)"}
{"smiles": "CC(=O)OCCO", "growth": "111% (inactive)"}
{"smiles": "C/C(=N/NC(N)=O)c1ccco1", "growth": "107% (inactive)"}
{"smiles": "CC1CCCCN1C(=S)Nc1ccc(S(=O)(=O)N2CCCCC2)cc1", "note": "(stereo not given)", "growth": "97.1% (inactive)"}
{"smiles": "COC(=O)c1ccc(C(C)C)cc1", "growth": "114% (inactive)"}
{"smiles": "OCC(O)C(O)C(O)C(O)/C=N/O", "note": "(stereo not given)", "growth": "99.8% (inactive)"}
{"smiles": "O=[N+]([O-])c1ccc(N=Nc2ccc(O)c3ccccc23)cc1", "growth": "30.9% (inactive)"}
{"smiles": "Cc1ccc(S(=O)(=O)O)c(C)c1", "growth": "103% (inactive)"}
{"smiles": "COCCOC(=O)c1ccc(C(C)C)cc1", "growth": "108% (inactive)"}
{"smiles": "CCNc1nc2c(cnn2C)c(=O)[nH]1", "growth": "108% (inactive)"}
{"smiles": "NCCCN", "growth": "108% (inactive)"}
{"smiles": "COc1cc2c3cc1Oc1c(OC)c(OC)cc4c1C(Cc1ccc(O)c(c1)Oc1ccc(cc1)CC3N(C)CC2)N(C)CC4", "note": "(stereo not given)", "growth": "2.92% (active)"}
{"smiles": "O=[N+]([O-])c1ccccc1N=Nc1ccc(O)cc1O", "growth": "115% (inactive)"}
{"smiles": "CCOC(=O)c1ccc(NC(=S)P(=O)(c2ccccc2)c2ccccc2)cc1", "growth": "71.3% (inactive)"}
{"smiles": "CCCCOC(=O)c1ccc(C(C)C)cc1", "growth": "109% (inactive)"}
{"smiles": "CC1C(=O)c2ccccc2CC1C(=O)O", "note": "(stereo not given)", "growth": "122% (inactive)"}
{"smiles": "CNc1nc(NC)c2cn[nH]c2n1", "growth": "109% (inactive)"}
{"smiles": "CC(=O)/C(Cc1ccccc1)=N/O", "growth": "105% (inactive)"}
{"smiles": "COc1cc(C2c3cc4c(cc3C3OC(=O)C2C3CO)OCO4)cc(OC)c1OC", "note": "(stereo not given)", "growth": "0.82% (active)"}
{"smiles": "CCCC(C)OCC(=O)O", "note": "(stereo not given)", "growth": "103% (inactive)"}
{"system": "HOP-92 NSCLC", "assay": "NCI-60 one-dose screen, 48 h (100 = growth as untreated, 0 = no growth, -100 = all killed)", "conditions": "10 µM"}
{"smiles": "CCCCCCCCCCC1CO1", "note": "(stereo not given)", "growth": "89.7% (inactive)"}
{"smiles": "CC(=Nc1ccccc1)C1=C(O)C(Cc2cccc(F)c2)NC1=O", "note": "(stereo not given)", "growth": "41.2% (inactive)"}
{"smiles": "O=[N+]([O-])c1ccc(S(=O)(=O)NN=C2CCCCC2)cc1", "growth": "96.7% (inactive)"}
{"smiles": "CC(=O)OCC(=O)[C@@]1(O)CC[C@H]2[C@@H]3CC[C@@H]4C[C@H](O)CC[C@]4(C)[C@H]3C(=O)C[C@@]21C", "growth": "93.4% (inactive)"}
{"smiles": "O=c1[nH]nc(SC2CCCCC2)c(=O)[nH]1", "growth": "82% (inactive)"}
{"smiles": "CC1CCC(C(=O)O)N1", "note": "(stereo not given)", "growth": "102% (inactive)"}
{"smiles": "O=P(O)(O)OCC(O)CO", "note": "(stereo not given)", "growth": "96.1% (inactive)"}
{"smiles": "COc1cccc(/C=N/NC(=S)NC2CC3CCC2C3)c1O", "note": "(stereo not given)", "growth": "55.5% (inactive)"}
{"smiles": "CCn1c(=O)n(C)c2c(=O)n(C)c(=O)n(C)c21", "growth": "102% (inactive)"}
{"smiles": "O=[N+]([O-])c1cccc(N=Nc2ccc(O)cc2O)c1", "growth": "47.4% (inactive)"}
{"smiles": "COc1ccc(-c2cc3c(nn2)-c2ccccc2C3=O)cc1", "growth": "98.3% (inactive)"}
{"smiles": "COc1cc2nn(-c3ccccc3N)nc2cc1OC", "growth": "85.8% (inactive)"}
{"smiles": "CC1CC(O)C2C3(C)CCCC2(COC3=O)C12CCC1(CCOC1=O)O2", "note": "(stereo not given)", "growth": "81.8% (inactive)"}
{"smiles": "NC(=S)N/N=C/c1ccc(N)cc1", "growth": "89.1% (inactive)"}
{"smiles": "O=C(O)COCC(=O)O", "growth": "72.4% (inactive)"}
{"smiles": "Cc1cc(N)c(S(=O)(=O)O)c(N)c1", "growth": "47.1% (inactive)"}
{"smiles": "S=C1CCCCCN1", "growth": "103% (inactive)"}
{"smiles": "O=c1[nH][nH]c(=O)c2cc([N+](=O)[O-])ccc12", "growth": "107% (inactive)"}
{"smiles": "C/C(=N/NC(N)=O)c1ccco1", "growth": "89.8% (inactive)"}
{"smiles": "CC1CCCCN1C(=S)Nc1ccc(S(=O)(=O)N2CCCCC2)cc1", "note": "(stereo not given)", "growth": "63.1% (inactive)"}
{"smiles": "COC(=O)c1ccc(C(C)C)cc1", "growth": "82.7% (inactive)"}
{"smiles": "OCC(O)C(O)C(O)C(O)/C=N/O", "note": "(stereo not given)", "growth": "74.8% (inactive)"}
{"smiles": "O=[N+]([O-])c1ccc(N=Nc2ccc(O)c3ccccc23)cc1", "growth": "10.8% (inactive)"}
{"smiles": "Cc1ccc(S(=O)(=O)O)c(C)c1", "growth": "92.4% (inactive)"}
{"smiles": "COCCOC(=O)c1ccc(C(C)C)cc1", "growth": "81.8% (inactive)"}
{"smiles": "NCCCN", "growth": "103% (inactive)"}
{"smiles": "COc1cc2c3cc1Oc1c(OC)c(OC)cc4c1C(Cc1ccc(O)c(c1)Oc1ccc(cc1)CC3N(C)CC2)N(C)CC4", "note": "(stereo not given)", "growth": "-17.1% (active)"}
{"smiles": "O=[N+]([O-])c1ccccc1N=Nc1ccc(O)cc1O", "growth": "112% (inactive)"}
{"smiles": "CC1C(=O)c2ccccc2CC1C(=O)O", "note": "(stereo not given)", "growth": "101% (inactive)"}
{"smiles": "CNc1nc(NC)c2cn[nH]c2n1", "growth": "84.9% (inactive)"}
{"smiles": "CC(=O)/C(Cc1ccccc1)=N/O", "growth": "68% (inactive)"}
{"smiles": "CCCC(C)OCC(=O)O", "note": "(stereo not given)", "growth": "76.6% (inactive)"}
